Active and inactive are the calls of the source. The calls were made as follows: active = hit-call score of the fitted dose curve at least 0.9, where 1 is the maximum; inactive = score below 0.9.
Assay: BSK_SAg_PBMCCytotoxicity: PBMC Cytotoxicity Assessment in the BioMAP Diversity Plus: SAg Assay (AID 2283093);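 also: fitted both ways against DMSO so a hit may be loss or gain of signal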
Settings: primary human HUVEC with PBMC
Method: BSK_SAg is a cell-based, multiplexed-readout assay that uses umbilical vein endothelium and peripheral blood mononuclear cells, a human vascular primary cell co-culture, with measurements taken at 24 hours after chemical dosing in a 96-well plate.BSK_SAg_PBMCCytotoxicity is an assay component measured in the BSK_SAg assay. It measures Alamar blue related to cell death using Alamar Blue Reduction technology.Data from the assay component BSK_SAg_PBMCCytotoxicity was analyzed into 1 assay endpoint. This assay endpoint, BSK_SAg_PBMCCytotoxicity, was analyzed with bidirectional fitting relative to DMSO as the negative control and baseline of activity. Using a type of viability reporter, gain or loss-of-signal activity can be used to understand changes in the viability. Furthermore, this assay endpoint can be referred to as a secondary readout, because this assay has produced multiple assay endpoints where this one serves a viability function. To generalize the intended target to other relatable targets, this assay endpoint is annotated to the cell cycle intended target family, where the subfamily is cytotoxicity.
The levels of cell surface (or secreted, indicated by the prefix "s") biomarker endpoints were measured by ELISA. Overt cytotoxicity to cells in confluent adherent cultures (all systems other than the BT system) was assessed by measuring total protein levels using sulforhodamine B (SRB) staining in parallel cultures at the time of biomarker measurements, indicated as SRB endpoints. For proliferation assays for adherent cell types, individual cell types are cultured at sub-confluence and relative cell numbers quantified by SRB staining at time points optimized for each system (48 h: 3C and CASM3C systems; 72 h: BT and HDF3CGF systems; 96 h: SAg system). SRB was performed by staining cells with 0.1% SRB after fixation with 10% TCA and reading wells at 560 nm.Viability and proliferation of PBMC (T cells) was quantified by Alamar Blue reduction for the SAg and BT systems. For PBMC viability (referred to as PBMC Cytotoxicity within the assay endpoint names), cells were plated (75,000/well in a 96-well plate) and then chemical samples added for 1 h before addition of activators, SEB and TSST-1 (20 ng/mL final concentration each). Cells were incubated for 90 h. Then, Alamar Blue (20 uL/well) (Invitrogen, Cat DAL1100) was added for 6 h, and the plates were read with a fluorescence microplate reader at 546/580 nm (excitation/emission). For PBMC proliferation, cells were plated and activated as above but incubated for only 16 h prior to addition of Alamar Blue. Plates were read after 6 h.

Compound | outcome | AC50
Clc1cc(Cl)c2c(c1)N=C1CCCCCN1C2 | inactive | –
c1ccc(C[n+]2cccc3ccccc32)cc1 | inactive | –
CCO[Si](CCCNC(N)=O)(OCC)OCC | inactive | –
O=C(OCCCCCCOC(=O)c1ccccc1)c1ccccc1 | inactive | –
CN1C(=O)CC[C@H]1c1cccnc1 | inactive | –
Cc1cc2c(cc1C(F)(F)F)N(C(=O)Nc1ccc(Oc3cccnc3C)nc1)CC2 | inactive | –
OCCO | inactive | –
CCCCCCCCCCCCO | – | 35.1 µM (active)
Cc1ccc2oc(CN(Cc3ccccc3)C(=O)Nc3c(F)cc(F)cc3F)c(-c3ccc(Cl)cc3)c2c1 | inactive | –
C[C@]12CC[C@@H]3c4ccc(O)cc4CC[C@H]3[C@@H]1CCC2=O | inactive | –
CN(C[C@@H](CC[N+]12CCC(C3CCCCC3)(CC1)CC2)c1ccc(Cl)c(Cl)c1)C(=O)c1cc(C(F)(F)F)cc(C(F)(F)F)c1 | – | 9.71 µM (active)
O=C(O)Cc1cc(I)c(Oc2ccc(O)c(I)c2)c(I)c1 | inactive | –
COCC(C)OCC(C)OCC(C)O (stereo not given) | inactive | –
CC(C)(c1cc(Br)c(O)c(Br)c1)c1cc(Br)c(O)c(Br)c1 | – | 33.3 µM (active)
Oc1ccccc1 | inactive | –
CC/C(=C(/CC)c1ccc(O)cc1)c1ccc(O)cc1 | – | 29.1 µM (active)
O=C1c2ccccc2C(=O)N1CCc1noc(-c2ccc(CN3CCCCCC3)s2)n1 | inactive | –
CC1=CC(=O)/C(=C(/C)O)C(=O)O1 | inactive | –
C[C@]12CC[C@@H]3c4ccc(O)cc4CC[C@H]3[C@@H]1CC[C@H]2O | inactive | –
Clc1ccccc1C(c1ccccc1)(c1ccccc1)n1ccnc1 | – | 33.1 µM (active)

Compound | outcome | AC50
O=C(Nc1ccc(Cl)cc1)Nc1ccc(Cl)c(Cl)c1 | – | 2.72 µM (active)
CC[C@@H]1C[C@H](N(Cc2cc(C(F)(F)F)cc(C(F)(F)F)c2)C(C)=O)c2cc(C(F)(F)F)ccc2N1C(=O)OC(C)C | inactive | –
O=C1CCC(C2CCCCC2)CC1 | inactive | –
Cc1c2ccccc2c(C)c2c1ccc1ccccc12 | – | 34 µM (active)
Cc1cc(F)ccc1-c1cc(N2CC[C@@H](O)[C@H]2CO)ncc1N(C)C(=O)C(C)(C)c1cc(C(F)(F)F)cc(C(F)(F)F)c1 | – | 7.85 µM (active)
CCCCCCCCCC(=O)O | inactive | –
CO[C@H]1/C=C/O[C@@]2(C)Oc3c(C)c(O)c4c(O)c(c(/C=N/N5CCN(C)CC5)c(O)c4c3C2=O)NC(=O)/C(C)=C\C=C\[C@H](C)[C@H](O)[C@@H](C)[C@@H](O)[C@@H](C)[C@H](OC(C)=O)[C@@H]1C | – | 9.8 µM (active)
CCCCCCCCCCCO | – | 33.1 µM (active)
CC(O)CC(C)(C)O (stereo not given) | inactive | –
OC12N=C(c3ccccc3)SC1Cc1cc(Cl)ccc12 (stereo not given) | – | 28.6 µM (active)
c1ccc2ccccc2c1 | inactive | –
CC(=O)N1CCN(c2ccc(OC[C@H]3CO[C@](Cn4ccnc4)(c4ccc(Cl)cc4Cl)O3)cc2)CC1 | – | 33 µM (active)
CCCCOC(=O)c1ccc(O)cc1 | inactive | –
CC(C)(C)c1csc(-c2cc3cc(OCc4ccccc4CC(=O)O)ccc3o2)n1 | inactive | –
Cc1cn([C@H]2C[C@H](N=[N+]=[N-])[C@@H](CO)O2)c(=O)[nH]c1=O | inactive | –
O=C(O)c1ccccc1C(=O)OCc1ccccc1 | inactive | –
Cc1ncc(CO)c(CO)c1O | inactive | –
O=c1ccc2ccccc2o1 | inactive | –
NCc1cccc(C2CCN(C(=O)c3ccc(C#Cc4ccccc4F)o3)CC2)c1 | – | 11.9 µM (active)
O=C1O[C@H]([C@@H](O)CO)C(O)=C1O | inactive | –

Source: PubChem BioAssay (EPA / NIEHS)
